Source: PubChem BioAssay (NCI)
The panel holds about 83,000 compounds, 20% with a hit somewhere; the sample as a whole holds those more often.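 Growth was measured after 48 h exposure to one concentration of compound in 96-well plates. Values under 10 count as active.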 Values without a mark were called inactive. Calls of active or inactive are those of the source.

Tests used:
Test in all cases: NCI-60 one-dose screen, 48 h (100 = growth as untreated, 0 = no growth, -100 = all killed)
Conditions in all cases: 10 µM unless noted
RPMI-8226 leukemia = system: RPMI-8226 leukemia
OVCAR-8 ovarian = system: OVCAR-8 ovarian
OVCAR-5 ovarian = system: OVCAR-5 ovarian
OVCAR-4 ovarian = system: OVCAR-4 ovarian
SK-OV-3 ovarian = system: SK-OV-3 ovarian
IGROV1 ovarian = system: IGROV1 ovarian
OVCAR-3 ovarian = system: OVCAR-3 ovarian
HS 578T breast = system: HS 578T breast
NCI/ADR-RES ovarian = system: NCI/ADR-RES ovarian
SR leukemia = system: SR leukemia

O=C(CSc1nc2ccccc2[nH]1)Nc1ccc(-c2nc3ccccc3s2)c(Cl)c1
growth (RPMI-8226 leukemia): 28.9% | growth (OVCAR-8 ovarian): -9.6% (active) | growth (OVCAR-5 ovarian): 20.4% | growth (OVCAR-4 ovarian): -39.8% (active) | growth (SK-OV-3 ovarian): 12.4% | growth (IGROV1 ovarian): -52.3% (active) | growth (OVCAR-3 ovarian): -17.2% (active) | growth (HS 578T breast): 65.2% | growth (NCI/ADR-RES ovarian): 9.5% (active)

COc1ccc(N2CCN(Cc3cc(C(=O)/C=C/c4c[nH]c5ccccc45)ccc3O)CC2)cc1
growth (RPMI-8226 leukemia): 94.8% | growth (OVCAR-8 ovarian): 95.5% | growth (OVCAR-5 ovarian): 106% | growth (OVCAR-4 ovarian): 93% | growth (SK-OV-3 ovarian): 93.5% | growth (IGROV1 ovarian): 109% | growth (OVCAR-3 ovarian): 114% | growth (HS 578T breast): 105% | growth (NCI/ADR-RES ovarian): 106%

COc1ccc(Nc2nn3c(-c4ccccc4)cc(-c4ccccc4)nc3c2C(N)=O)c(OC)c1
growth (RPMI-8226 leukemia): 71.8% | growth (OVCAR-8 ovarian): 27.8% | growth (OVCAR-5 ovarian): 63.6% | growth (OVCAR-4 ovarian): -8.96% (active) | growth (SK-OV-3 ovarian): 63.7% | growth (IGROV1 ovarian): 91.6% | growth (OVCAR-3 ovarian): 46.2% | growth (HS 578T breast): 56.8% | growth (NCI/ADR-RES ovarian): 30.4%

Nc1nnc(-c2ccc3ccccc3c2O)o1
growth (RPMI-8226 leukemia): 90.8% | growth (OVCAR-8 ovarian): 97.6% | growth (OVCAR-5 ovarian): 102% | growth (OVCAR-4 ovarian): 81.2% | growth (SK-OV-3 ovarian): 105% | growth (IGROV1 ovarian): 86% | growth (OVCAR-3 ovarian): 99.2% | growth (HS 578T breast): 97.9% | growth (NCI/ADR-RES ovarian): 84.5%

Cc1ccc(CSC(=N)N)cc1C
growth (RPMI-8226 leukemia): 78.7% | growth (OVCAR-8 ovarian): 109% | growth (OVCAR-5 ovarian): 114% | growth (OVCAR-4 ovarian): 101% | growth (SK-OV-3 ovarian): 111% | growth (IGROV1 ovarian): 106% | growth (OVCAR-3 ovarian): 116% | growth (HS 578T breast): 103% | growth (NCI/ADR-RES ovarian): 98.8%

COc1c2occc2c(OC)c2c(=O)c(-c3cc(-c4ccc(F)cc4)c(C#N)c(N)n3)c(C)oc12
growth (RPMI-8226 leukemia): 27.3% | growth (OVCAR-8 ovarian): 49.1% | growth (OVCAR-5 ovarian): 91.9% | growth (OVCAR-4 ovarian): 19.4% | growth (SK-OV-3 ovarian): 56.5% | growth (IGROV1 ovarian): 21.3% | growth (OVCAR-3 ovarian): 15.2% | growth (HS 578T breast): 43.7% | growth (NCI/ADR-RES ovarian): 68.2%

COc1cc(-c2nn(-c3cccc(NC(=O)Nc4ccc(Cl)c(C(F)(F)F)c4)c3)cc2-c2ccncc2)ccc1Cl
growth (RPMI-8226 leukemia): -8.66% (active) | growth (OVCAR-8 ovarian): -19.9% (active) | growth (OVCAR-5 ovarian): 35.8% | growth (OVCAR-4 ovarian): 20.8% | growth (SK-OV-3 ovarian): 0.426% (active) | growth (IGROV1 ovarian): 25.6% | growth (OVCAR-3 ovarian): -12.4% (active) | growth (HS 578T breast): 2.21% (active) | growth (NCI/ADR-RES ovarian): -0.864% (active)

COc1cc(-c2nc(-c3nc4ccc(Cl)cc4[nH]3)cc3c2[nH]c2ccccc23)cc(OC)c1OC
growth (RPMI-8226 leukemia): 45.2% | growth (OVCAR-8 ovarian): 48.4% | growth (OVCAR-5 ovarian): 93.3% | growth (OVCAR-4 ovarian): 59.9% | growth (SK-OV-3 ovarian): 103% | growth (IGROV1 ovarian): 52.6% | growth (OVCAR-3 ovarian): 82.8% | growth (HS 578T breast): 77.3% | growth (NCI/ADR-RES ovarian): 55.6%

Fc1ccc(Nc2nc(NCCNc3ccnc4cc(Cl)ccc34)nc(N3CCOCC3)n2)cc1
growth (RPMI-8226 leukemia): 33.6% | growth (OVCAR-8 ovarian): 74.7% | growth (OVCAR-5 ovarian): 105% | growth (OVCAR-4 ovarian): 61.1% | growth (SK-OV-3 ovarian): 91.6% | growth (IGROV1 ovarian): 75.5% | growth (OVCAR-3 ovarian): 85.1% | growth (HS 578T breast): 70.2% | growth (NCI/ADR-RES ovarian): 77.8%

Cc1[nH]c2ccc(F)cc2c1CCNC(=O)C1CCN(C(=O)c2ccccc2)C1 (centres undefined)
growth (SR leukemia): 96.3% [25 µM] | growth (OVCAR-8 ovarian): 101% [25 µM] | growth (OVCAR-5 ovarian): 81.8% [25 µM] | growth (IGROV1 ovarian): 90.4% [25 µM] | growth (OVCAR-3 ovarian): 101% [25 µM] | growth (HS 578T breast): 90.9% [25 µM] | growth (NCI/ADR-RES ovarian): 97.6% [25 µM]

CN(CCCCN(C[C@H]1Cc2ncccc2CN1)[C@H]1CCCc2cccnc21)C1CCC(F)(F)CC1
growth (RPMI-8226 leukemia): 92.5% | growth (OVCAR-8 ovarian): 85.6% | growth (OVCAR-5 ovarian): 79% | growth (OVCAR-4 ovarian): 108% | growth (SK-OV-3 ovarian): 90.6% | growth (IGROV1 ovarian): 111% | growth (OVCAR-3 ovarian): 98.4% | growth (HS 578T breast): 105% | growth (NCI/ADR-RES ovarian): 85.8%

O=C(CSc1nc2ccccc2[nH]1)c1ccc(N2CCOCC2)cc1
growth (RPMI-8226 leukemia): 109% | growth (OVCAR-8 ovarian): 96% | growth (OVCAR-5 ovarian): 102% | growth (OVCAR-4 ovarian): 96.5% | growth (SK-OV-3 ovarian): 101% | growth (IGROV1 ovarian): 105% | growth (OVCAR-3 ovarian): 106% | growth (HS 578T breast): 99% | growth (NCI/ADR-RES ovarian): 91.9%

O=C(NNC(=S)Nc1ccccc1)c1cc2ccc1CCc1ccc(cc1)CC2
growth (RPMI-8226 leukemia): 46.4% | growth (OVCAR-8 ovarian): 68.2% | growth (OVCAR-5 ovarian): 92.2% | growth (OVCAR-4 ovarian): 47.8% | growth (SK-OV-3 ovarian): 113% | growth (IGROV1 ovarian): 64.1% | growth (OVCAR-3 ovarian): 55.5% | growth (HS 578T breast): 97.2% | growth (NCI/ADR-RES ovarian): 67.2%

C=C1CCC2C(C)(CO)C(O)CCC2(C)C1C/C=C1/C(=O)OCC1O/C=C/c1ccccc1 (centres undefined)
growth (SR leukemia): 27.6% | growth (OVCAR-8 ovarian): 55.3% | growth (OVCAR-5 ovarian): 93.5% | growth (OVCAR-4 ovarian): 62.7% | growth (SK-OV-3 ovarian): 125% | growth (IGROV1 ovarian): 84.1% | growth (OVCAR-3 ovarian): 75.7% | growth (HS 578T breast): 96.3% | growth (NCI/ADR-RES ovarian): 73.9%
